{
  "source": "PubChem BioAssay (NCI)",
  "note": "“And” between values parts separate entries of the source, which are not always exact repeats. Identical values can stand only once. About 83,000 compounds went through this panel and 20% of them were active in at least one assay; those are over-represented in the sample as a whole.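 Negative percent growth values reflect cell death: -40 means 40% of the cells present at the start died, and -100 means all died.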 The source made the active and inactive calls. Rule for the calls: active = growth percent below 10; inactive = the rest.",
  "data": [
    {"tested_on": "HL-60(TB) leukemia", "test": "NCI-60 one-dose screen, 48 h (100 = growth as untreated, 0 = no growth, -100 = all killed)", "conditions": "10 µM unless noted", "values": [
      {"smiles": "Cc1cccc(Cc2cnc(NC(=O)/C=C/c3ccco3)s2)c1", "growth": "-44.8% (active)"},
      {"smiles": "COc1ccc(-c2nn(-c3ccccc3)cc2/C=C2\\SC(=O)NC2=O)cc1", "growth": "88.2% (inactive)"},
      {"smiles": "CC(C)(C)n1cc(-c2ccnc(NCCCNS(=O)(=O)c3ccccc3)c2)c(-c2ccccc2)n1", "growth": "38.5% (inactive)"},
      {"smiles": "COc1ccc2c(c1)/C(=C1/S/C(=N/c3nnc(C)s3)NC1=O)C(=O)N2Cc1ccc(Br)cc1", "growth": "32.5% (inactive)"},
      {"smiles": "C[n+]1c2ccccc2c(NC2CCNCC2)c2[nH]c3ccccc3c21", "growth": "61.4% (inactive)"},
      {"smiles": "CN(C)CC(=O)Nc1ccc2ncnc(Nc3ccc(Oc4cccc(C(F)(F)F)c4)c(Cl)c3)c2c1", "growth": "2.72% (active)"},
      {"smiles": "Cc1ccc(S(=O)c2ccc([N+](=O)[O-])c3nonc23)cc1", "note": "(centres undefined)", "growth": "33.2% (inactive)"},
      {"smiles": "COc1ccc(Nc2cc(Cl)ccc2C(=O)O)cn1", "growth": "96.3% (inactive)"},
      {"smiles": "c1ccc(Cc2nn3cc(-c4ccccc4)nc3s2)cc1", "growth": "68% (inactive)"},
      {"smiles": "COc1cc(NCCCCCCCNC(C)C)c2nccc(C)c2c1", "growth": "75.1% (inactive) and 102% (inactive)"},
      {"smiles": "COc1ccc(-c2[nH]ncc2Nc2cc(OC)c(OC)c(OC)c2)cc1", "growth": "31.6% (inactive)"},
      {"smiles": "CC(=O)OC[C@]12CCC(C)(C)C[C@H]1[C@@]1(O)[C@H](O)C[C@@H]3[C@@]4(C)CCCNC(C)(C)[C@@H]4CC[C@@]3(C)[C@]1(C)CC2", "growth": "105% (inactive)"},
      {"smiles": "Cc1cc(=O)oc2c1ccc1oc(C#N)c(C)c12", "growth": "107% (inactive)"},
      {"smiles": "O=C(NCc1cccnc1)c1ccc([N+](=O)[O-])o1", "growth": "9.68% (active)"}
    ]}
  ]
}
